Screening results as filed in PubChem.
TDP1 cell noCPT: qHTS for Inhibitors of human tyrosyl-DNA phosphodiesterase 1 (TDP1): qHTS in cells in absence of CPT | DT40 Tdp1-/- hTDP1 cells, no CPT, ATP luminescence, 48 h | 15% of 420,000 active | Potency, µM (titrated, usually from 46.2 µM), inactives show top-dose activity change, negative = growth inhibition, most hits filed as inhibitors; also: potency is read from the fitted curve at half-maximal effect; nearly all actives have a fitted effect of over 55% in size
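Cells were dispensed at 400 per well, compounds added by pin tool, plates incubated ≥48 hr at 37 °C, then CellTiter-Glo added for 30 min at room temperature before luminescence reading. Line: DT40 Tdp1-/- complemented with hTDP1; camptothecin omitted.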
HT1080 IDH1KD tx: HT-1080 IDH1 knockdown cell toxicity (counter line); 2% of 360,000 active; Potency, µM (doses to about 46.1 µM), for the others: at the highest dose activity, negative = toxicity, hits mostly cytotoxic; AID 686971; HT-1080 IDH1 knockdown viability, ATP luminescence, 48 h;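 also: potency is read from the fitted curve at half-maximal effect; 0% = DMSO wells and -100% = cell-free medium wells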
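Cytotoxicity counter-line: IDH1KD HT-1080, 48 h, CellTiter-Glo. Curves classed by r2, magnitude and activity.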
ELG1 repair inh: ELG1-dependent DNA repair inhibition | HEK293T ELG1-luciferase reporter, luminescence, 16 h; DNA damage induced by 5-fluorouridine | Potency, µM (top dose mostly 46.1 µM), for inactives: at the highest dose activity change, negative = inhibition, usual class: inhibitors | 2.3% of 330,000 active | AID 504467; also: potency is read from the fitted curve at half-maximal effect; nearly all actives have a fitted effect of over 55% in size
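HEK293T cells expressing luciferase-tagged ELG1 (2,000/well) received 5-Fluorouridine plus compound or DMSO for 16 hr at 37 °C. Luciferase was read by ONE-Glo luminescence after 30 min at room temperature.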
HT1080-NT tox: kills 2HG-producing HT-1080-NT fibrosarcoma cells; Potency, µM (top dose mostly 46.1 µM), without a hit: at the highest dose activity, negative = less viability, actives largely listed as cytotoxic; AID 686970; 1.6% of 360,000 active; HT-1080-NT fibrosarcoma viability, CellTiter-Glo ATP luminescence, 48 h;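 also: NT is the 2HG producing partner of a matched IDH1 knockdown line; potency is read from the fitted curve at half-maximal effect; 0% = DMSO-treated cells and -100% = media-only wells without cells; nearly all actives have a fitted effect of over 55% in size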
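Luminescent CellTiter-Glo readout after 48 hours of compound exposure at 37 degrees C defined viability of HT-1080-NT cells. Activity was normalized to DMSO wells and cell-free media wells; concentration-response curves were fitted and assigned curve classes.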
DT40 TDP1 CPT: growth inhibition of DT40 Tdp1-/-;hTDP1 cells with camptothecin (screen for TDP1 inhibitors). chicken DT40 Tdp1-/-;hTDP1 cells + 20 nM CPT, ATP luminescence, 48 h. Potency, µM (titrated, usually from 46.2 µM), without a hit: at the highest dose activity change, negative = growth inhibition, hits mostly inhibitors. 12% of 420,000 active; also: potency is read from the fitted curve at half-maximal effect; nearly all actives have a fitted effect of over 55% in size
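Chicken DT40 Tdp1-/- cells stably complemented with human TDP1 were seeded at 400 cells/well in medium containing 20 nM camptothecin, exposed to pin-transferred compounds, and grown at 37 °C for at least 48 hr. Viability was read as ATP luminescence.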
IL1B secr inh: inflammasome signaling inhibition, IL-1 beta readout. AID 743279. 4.7% of 360,000 active. THP-1 LPS/ATP IL-1B secretion, AlphaLISA, 16 h; hits give low values. activity change, % at 57.5 µM; in the data active = activity change below about -50%; inconclusive = mostly about -30% to -49%
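Secreted IL-1B measured by AlphaLISA bead assay after 16 h compound exposure of THP-1 cells; compounds (final up to 57.5 uM) added 1 h before LPS (250 ng/mL) and ATP (1.25 mM) stimulation; lower signal means less secretion.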
Numbers without * were called inactive; ? = inconclusive; nt = no result given. This is a sample that favours compounds with a hit; in the whole collection about 19% have one here. Unless noted, calls follow the shape of the dose curve; as a rule, active = well fitted curve in the direction sought with a large enough effect; inconclusive = small, poorly fitted or top-dose-only effect, or another doubt; inactive = no such curve, though single readings can be large; an effect the other way counts as inactive or inconclusive. Unless noted, % is scaled to controls: 0 for no effect and ±100 for the full control effect.

SMILES	TDP1 cell noCPT	HT1080 IDH1KD tx	ELG1 repair inh	HT1080-NT tox	DT40 TDP1 CPT	IL1B secr inh
CCN(CC)S(=O)(=O)c1ccc(C(=O)NCCN2C(=O)S/C(=C\c3cccnc3)C2=O)cc1	18.4µM*	-8.0%	14.6µM*	-1.0%	?	15.2
COc1cccc(NC(=O)c2sc3nc(N4CCOCC4)c4c(c3c2N)CC(C)(C)OC4)c1	6.51µM*	nt	nt	nt	5.8µM*	nt
Cc1ccccc1N=Cc1c(O)n(-c2nccs2)c(=O)c2ccccc12	?	12.7%	20.6µM*	12.5%	?	-54.8*
O=C1CN(C(=O)COC(=O)COc2ccccc2)c2ccccc2N1	-2.8%	-1.3%	-9.8%	19.5%	-9.6%	0.2
CCC(C(=O)Nc1ccccc1Cl)n1nc(C)c2c(C)n(-c3ccccc3)nc2c1=O (stereo not given)	?	?	-11.0%	8.5%	?	-18.6
Cc1ccc(C(=O)Nc2nc(-c3nnn(-c4cccc(Cl)c4C)c3C)ns2)cc1C	18.4µM*	nt	nt	nt	25.9µM*	nt
C[C@H](NC(=O)c1[nH]cnc1C(=O)Nc1ccccc1)c1ccccc1	?	-14.1%	?	-12.9%	?	4.2
CCNC(C(=O)c1c[nH]c2c(CC)cccc12)c1ccccc1 (stereo not given)	?	?	23.3%	?	?	-57.3*
O=C(Nc1ccc(S(=O)(=O)NCCc2ccccc2)cc1)c1ccco1	?	-19.6%	-16.7%	-5.9%	-27.2%	15.5
Cc1cc(C)c(C(=O)C(C)OC(=O)Cc2n[nH]c(=O)c3ccccc23)cc1C (stereo not given)	?	-16.0%	-0.8%	-15.1%	-17.2%	0.0
COc1ccc(OC)c(NC(=O)C2(C)CCN2CCc2ccccc2)c1 (stereo not given)	16.4µM*	?	nt	?	23.1µM*	16.0
Cc1c(F)cccc1NC(=O)CCC(=O)O	-11.0%	-6.2%	9.7%	2.3%	-4.5%	5.1
COCCCN1C(=O)c2oc3ccccc3c(=O)c2C12C(=O)N(C)c1ccccc12 (stereo not given)	-9.0%	nt	nt	nt	3.2%	nt
CCOC(=O)C1=C(C)N=c2s/c(=C/c3cccc([N+](=O)[O-])c3O)c(=O)n2C1c1ccccc1 (stereo not given)	16.4µM*	-11.1%	2.5%	-4.3%	13µM*	14.0
Cc1ccccc1C(=O)Nc1ccc(OCc2cc(=O)n3ccccc3n2)cc1	2.5%	nt	nt	nt	11.7%	nt
CC(C)C(N)c1csc(Nc2ccc(C(=O)NCCCO)cn2)n1 (stereo not given)	-6.4%	6.6%	nt	?	-1.3%	5.9
CC(=O)n1cc([C@@H]2C=C(C(=O)O)O[C@H](OCc3ccc(CO)cc3)C2)c2ccccc21	-3.5%	8.2%	19.4%	12.1%	-0.7%	13.2
O=c1cc2nc(-c3ccccc3)nc(SCc3cccc(Br)c3)n2[nH]1	9.2µM*	nt	nt	nt	?	nt
Cc1ccccc1-n1ncc2c1CC(C)(C)CC2NC(=O)CCN1CCCCC1=O (stereo not given)	-0.6%	14.3%	-14.4%	-5.3%	?	3.6
Cc1onc(-c2ccccc2Cl)c1C(N)=O	-14.3%	1.6%	0.4%	1.8%	1.0%	0.0
Cc1ccc(C)c(CN2CCCN(C(=O)Cn3ncc4c3-c3ccccc3OC4)C2)c1	16.4µM*	-13.3%	?	-24.9%	13µM*	-12.4
COC(=O)CSc1[nH]c2ccc(F)cc2c1[N+](=O)[O-]	?	-2.0%	17.3%	0.0%	20.6µM*	0.0
O=[N+]([O-])c1ccc(O)c(-c2nn[nH]n2)c1	?	13.2%	?	5.1%	18.4µM*	7.3
Cc1ccccc1CN1C2=NCCCN2c2ccccc21	18.4µM*	-27.2%	?	-5.7%	18.4µM*	-16.4
Cc1ccc(C[n+]2cccc(-c3ccccc3)c2)c(C)c1	0.731µM*	?	-19.8%	-25.8%	1.16µM*	-58.1*
SMILES	TDP1 cell noCPT	HT1080 IDH1KD tx	ELG1 repair inh	HT1080-NT tox	DT40 TDP1 CPT	IL1B secr inh
COc1cccc(C(=O)N/N=C/C(Br)=C/c2ccccc2)c1	2.91µM*	11.6µM*	5.1%	?	1.84µM*	-74.6*
CCOc1ccc(-n2c(SCc3nc(-c4ccc(C)cc4)no3)nnc2-c2ccncc2)cc1	?	10µM*	?	?	?	-11.0
CC1CCCN(S(=O)(=O)c2ccc(NC(=O)[C@@H]3CCCN3C(=O)c3cccs3)cc2)C1 (stereo not given in full)	?	-3.0%	2.7%	-4.6%	?	14.9
CCOC(=O)C1=C(C)N=c2s/c(=C/c3ccco3)c(=O)n2C1c1cccc(OC)c1 (stereo not given)	23.1µM*	-4.6%	?	-11.1%	?	-24.0
CC1NC(=O)NC1CCCCCC(=O)Nc1ccc(F)cc1 (stereo not given)	-1.2%	12.0%	-0.3%	13.3%	-20.3%	-96.9*
CCOc1cc(NC(=S)NCC(C)C)c(OCC)cc1NC(=O)c1ccco1	?	-3.7%	-16.9%	1.9%	14.6µM*	-16.3
CCN(CC)C(=O)c1sc(NC(=O)c2c(OC)cccc2OC)c(C#N)c1C	-5.6%	23.0%	1.1%	?	15.2%	0.0
O=C(Cn1cc2c(n1)CCCC2)Nc1cc(C(F)(F)F)ccc1Cl	-14.8%	nt	nt	nt	-16.8%	nt
O=C(C[n+]1cc(-c2ccc(Cl)cc2)n2c1CCC2)Nc1nc(-c2ccc(F)cc2)cs1	18.4µM*	-3.0%	10.3%	-4.2%	?	-23.3
Cc1cccc(NC(=O)Cn2c(O)c(N=NC(=O)c3ccccc3O)c3ccccc32)c1	4.61µM*	?	?	?	-5.2%	5.3
COc1ccc(CCNC(=O)CCN2C(=O)c3ccccc3C2=O)cc1OC	nt	nt	-1.6%	nt	nt	nt
Cc1ccc(C(=O)Nc2nc(-c3nnn(-c4cccc(C(F)(F)F)c4)c3C)ns2)cc1	4.11µM*	nt	nt	nt	3.26µM*	nt
Cc1c(C(=O)N(C)C)sc2c1c(=O)n(-c1ccccc1C(F)(F)F)c(=O)n2Cc1ccccc1C#N	-2.2%	nt	nt	nt	-11.8%	nt
O=C(CCNC(=O)c1ccco1)Nc1ccc(F)c(Cl)c1	-14.7%	1.3%	26.1%	-1.1%	-4.9%	-15.0
